Each structure is given as a SMILES string. The source made the active and inactive calls. Cut-off read from the data, not from the text of the source: active = inhibition above about 65%; inactive = the rest.

The values below come from PubChem BioAssay AID588651 (The Scripps Research Institute Molecular Screening Center, 2011).

The subject of this assay is Antitargets. The experiment in a line: Fam108b inhibition by ABPP, late-stage follow-up, biochemical, gel-based ABPP, recombinant soluble Fam108b, HTS hits, complex proteome (AID 588651).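 Note: Fam108b spiked into mouse brain membrane proteome; tested at 20 µM.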 The conditions noted are these: FP-rhodamine labeling in proteome.
As for `C[n+]1c(-c2ccccc2)c2cc(N)ccc2c2ccc(N)cc21`, the outcome was inactive. The same measure for `Cc1ccccc1N1C(=O)/C(=C/c2ccco2)C(=O)NC1=S`: “inactive”. In the case of `NC(Cc1cc(O)c(O)cc1O)C(=O)O` (stereo not drawn), the outcome was inactive.
